The text below walks through data of PubChem BioAssay (NCI).

Each structure is given as a SMILES string. The panel holds about 83,000 compounds, 20% with a hit somewhere; the sample as a whole holds those more often.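 Interpretation: 100, growth as untreated; towards 0, rising growth inhibition; 0, no net growth; 0 to -100, cell death. Compounds scoring below 10 were considered active.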 A number with no mark means an inactive call. Calls of active or inactive are those of the source.

This assay relates to HL-60(TB) leukemia. Put plainly: NCI-60 one-dose screen, 48 h (100 = growth as untreated, 0 = no growth, -100 = all killed). As to conditions: 10 µM unless noted.
Consider `Nc1nsc(C(=O)c2ccc(O)cc2)n1`, for which the growth is 92.4%. Take `COc1ccc(CCNC=O)cc1OC`: the growth is 96.9%. Take `N#Cc1ccc(N2Cc3cc(Cl)ccc3OC3=C2C(=O)N(Cc2ccc(F)cc2)C3=O)cc1`: the growth was -57.9% (active).
